Assay [1] in a line: STM_H9_CystineISnorm_perc: Stemina devTOX quickPredict H9 human embryonic stem cell (hESC)-based Assay for Cystine (CYSS) Metabolite Biomarker, Normalized (AID 2283713; active = hit-call score of the fitted dose curve at least 0.9, where 1 is the maximum; inactive = score below 0.9). In outline: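 Secreted cystine was measured by UPLC-HRMS in H9 hESC medium after 72h compound exposure with 24-hourly replenishment. Values are standard-normalized areas relative to 0.1% DMSO.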
Assay [2] can be described thus: STM_H9_OrnCyssISnorm_ratio: Stemina devTOX quickPredict H9 human embryonic stem cell (hESC)-based Assay for Ornithine (ORN):Cystine (CYSS) Ratio (AID 2283714). In outline:
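Undifferentiated H9 hESCs exposed 72 h, media and compound replaced every 24 h; final 24-h conditioned media deproteinized and analysed by UPLC-HRMS against C13 spike-ins. Value is the internal-standard-normalized ORN/CYSS ratio versus 0.1% DMSO.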

A short description of assay [3]: ArunA_CellTiter_hNC: Viability Assessment in the ArunA Biomedical's Oris Neural Crest (hNC) Cell Migration Assay (AID 2283752). In outline: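 Viability of embryonic neural crest stem cells from the H9 line is scored 72 h after dosing, with DMSO as negative control and baseline. A drop in CellTiter Aqueous One signal indicates cytotoxicity.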
Assay [4] in a line: ArunA_CellTiter_hNP: Viability Assessment in the ArunA Biomedical's Oris Neural Crest (hNC) Cell Migration Assay (AID 2283753). Summed up:
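H9-derived hNP1 neuroprogenitors, 60,000/well on Matrigel, cultured 16 h, then 72 h chemical exposure in test medium. Cell titer via CellTiter Aqueous One; positive-direction fit vs DMSO.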

Assay [5] can be described thus: ArunA_Migration_hNP: ArunA Biomedical's Oris Neuroprogenitor (hNP) Cell Migration Assay (AID 2283754). Summed up:
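Human H9-derived hNP1 neuroprogenitors on Matrigel with LIF/bFGF, plated around seeding stoppers for 16 h at 37C; stoppers removed at start of 72 h chemical exposure. Calcein-AM staining, fluorescence 494/517 nm in detection zone; loss-of-signal vs DMSO; cytochalasin D control.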

Assay [6] in a line: ArunA_Migration_hNC: ArunA Biomedical's Oris Neural Crest (hNC) Cell Migration Assay (AID 2283755). Summed up: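 Human H9-derived neural crest stem cells, 60,000/well on Matrigel, 16 h at 37C, then 72 h chemical exposure after seeding-stopper removal. Migration into detection zone read as calcein-AM fluorescence (ex494/em517), relative to DMSO.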
Assay [7] can be described thus: ArunA_NOG_NucleusCount: ArunA Biomedical's Neurite Outgrowth (NOG) Assay for Nucleus Count (AID 2283756). In outline:
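Human H9-derived differentiated neurons were exposed for 48 h right after seeding. Hoechst-stained nuclei gated by size and intensity were counted by automated high-content imaging as viable neurons. Loss of signal vs DMSO.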

Assay [8] can be described thus: ACEA_AR_agonist_AUC_viability: ACEA Biosciences xCELLigence Real-Time Cell Analysis on Androgen Receptor Agonism for Viability (AID 2283775).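 As to AC50: viability read 80 hours after compound addition.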 Summed up:
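Read-out is area under the impedance curve at 80 h post-dose in 22Rv1 cells, with DMSO as baseline and signal loss taken as reduced viability. Compounds ran in duplicate from 100 uM final.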

The nature of assay [9]: CEETOX_H295R_MTT_cell_viability: Viability Assessment in the CeeTox HT-H295R MTT Assay (AID 2283718; active = hit-call score of the fitted dose curve at least 0.9, where 1 is the maximum; inactive = score below 0.9;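 as to AC50: curve fitted both ways so AC50 may mark viability loss or gain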). In outline:
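Human H295R adrenal cells, prestimulated 48 h with 10 uM forskolin, were exposed 48 h to chemicals in 0.1% DMSO. Viability was measured in the same wells by MTT (0.5 mg/ml, 4 h, 37 C), absorbance 570/650 nm, as percent of controls.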

Assay [10] in a line: Tanguay_ZF_120hpf_ActivityScore_legacy: (Legacy) Oregon State University Tanguay Lab 120 Hour Post-fertilization zebrafish Assay Score for Activity (AID 2283742).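 As to AC50: dechorionated Tropical 5D wild-type zebrafish embryos held singly per well; static exposure from 6 hpf until 120 hpf at 28 °C.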 Summed up:
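Dechorionated Tropical 5D embryos, one per well from 6 hpf, statically exposed to 120 hpf at 28 °C in 0.64% DMSO. Mortality and malformations scored binary by brightfield microscopy; activity score combines 18 endpoints, fitted positively versus DMSO.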

Assay [11] in a line: ArunA_NOG_NeuriteLength: ArunA Biomedical's Neurite Outgrowth (NOG) Assay for Neurite Length (AID 2283757). In outline: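 Differentiated human H9-derived neurons were exposed for 48 h from seeding, then stained with Hoechst and βIII-tubulin. Automated high-content imaging gave total neurite length per valid neuron, counting processes >10 um. Loss of signal was scored versus DMSO.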

Assay [12] in a line: ArunA_NOG_NeuritesPerNeuron: ArunA Biomedical's Neurite Outgrowth (NOG) Assay for Neurites Per Neuron (AID 2283758). In outline: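 Differentiated human H9-derived neurons exposed to chemicals for 48 h from seeding, then stained with Hoechst and βIII-tubulin/DyLight 488. Automated imaging counted neurites (processes >10 um) per valid neuron; loss of signal versus DMSO scored.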

A short description of assay [13]: ArunA_NOG_BranchPointsPerNeurite: ArunA Biomedical's Neurite Outgrowth (NOG) Assay for Branch Points Per Neurite (AID 2283759). Summed up: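 Automated image analysis traced neurites (processes >10 um) from valid cell bodies after Hoechst and βIII-tubulin staining. hNN cells from H9 embryonic stem cells, 48 h exposure. Fitted bidirectionally against DMSO.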
Assay [14] deals with Luciferin 4-monooxygenase (Photinus pyralis) (UniProt P08659). As to the kind of experiment: CCTE_Simmons_QuantiLum_inhib_2: CCTE's Firefly Luciferase Inhibition Assay, Simmons Lab (AID 2283767).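 As to AC50: potency for inhibitors that lower luciferase luminescence relative to DMSO.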 Summed up:
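Counter-screen for nonspecific enzyme inhibition: purified firefly luciferase incubated 30 min at 37C with chemicals up to 87.5 uM final, then luminescence measured after luciferin/dATP injection; activity fitted against DMSO baseline.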

In assay [15] the test system is Thyroperoxidase (TPO), gene 445522. As to the kind of experiment: CCTE_Simmons_GUA_TPO: CCTE's Guaiacol Assay for Thyroperoxidase (TPO) Inhibition, Simmons Lab (AID 2283750). Summed up: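 Porcine thyroid microsomes (25 ug) in 200mM potassium phosphate, preincubated 30 s at 37C with compound (8 concentrations, 5 nM–87.5 uM) and 35mM guaiacol; 1mM H2O2 starts reaction. Absorbance change at 450nm over first 80 s; loss of signal versus DMSO, three replicates.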

Records with an inconclusive call do not appear. The source made the active and inactive calls. The calls were made as follows, unless noted: active = hit-call score of the fitted dose curve at least 0.9, where 1 is the maximum; inconclusive = response in the unintended direction; inactive = score below 0.9.

Our source for the outcome and AC50 values is PubChem BioAssay (EPA / NIEHS).

Sequence of Luciferin 4-monooxygenase (Photinus pyralis) (P08659 whole entry, looked up): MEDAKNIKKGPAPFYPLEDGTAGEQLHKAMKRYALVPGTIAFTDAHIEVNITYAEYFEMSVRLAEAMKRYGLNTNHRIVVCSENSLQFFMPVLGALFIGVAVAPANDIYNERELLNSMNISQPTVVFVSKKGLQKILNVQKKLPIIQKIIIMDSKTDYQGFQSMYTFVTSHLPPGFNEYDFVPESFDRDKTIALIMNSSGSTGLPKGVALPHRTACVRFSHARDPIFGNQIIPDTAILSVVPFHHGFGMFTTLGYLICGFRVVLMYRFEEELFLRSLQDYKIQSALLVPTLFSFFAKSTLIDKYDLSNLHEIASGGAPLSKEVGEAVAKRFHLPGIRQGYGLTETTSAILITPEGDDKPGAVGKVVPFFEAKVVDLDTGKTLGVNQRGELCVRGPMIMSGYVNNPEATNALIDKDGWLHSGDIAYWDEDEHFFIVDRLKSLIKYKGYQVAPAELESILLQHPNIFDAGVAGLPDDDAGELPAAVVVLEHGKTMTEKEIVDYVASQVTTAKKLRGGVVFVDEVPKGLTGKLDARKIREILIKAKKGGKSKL

In the case of `CCCCC(CC)COP(=O)(Oc1ccccc1)Oc1ccccc1` (configuration not stated), the result in assay [1], in assay [2], in assay [3], in assay [4], in assay [5] and in assay [6] was inactive. Moreover, the result in assay [7] and in [8] was inactive.

For the molecule `CCOC(=O)c1ccccc1N`, the molecule was called inactive in [9] and in assay [8].

Turning to `CCOc1ccc(C(C)(C)COCc2cccc(Oc3ccccc3)c2)cc1`, the result in assay [9], in assay [10] and in assay [8] was inactive.

For the molecule `CCOC(=O)c1ccccc1C(=O)OCC`, the result in assay [1], in assay [9] and in [10] was inactive.

With `O=C(O)C1C(C(=O)O)C2(Cl)C(Cl)=C(Cl)C1(Cl)C2(Cl)Cl` (configuration not stated), the result in assay [1], in assay [10], in assay [3], in assay [5], in [6] and in assay [11] was inactive. Further, the molecule was called inactive in assay [12], in assay [13] and in [8].

Take `c1ccc(OP(Oc2ccccc2)Oc2ccccc2)cc1`: the molecule was called inactive in [9], in assay [10] and in assay [14].

For the molecule `CCOP(=S)(OCC)SCS(=O)(=O)CC`, in assay [9], the molecule was called inactive.

For the molecule `Nc1ccc2ccccc2c1`, the outcome in [1] and in assay [2] was inactive. In addition, the figures for the AC50 in assay [9], in assay [10] and in [14] were 23.9 µM (active), 36.8 µM (active) and 53.8 µM (active), respectively.

As for `CCCCN(CCCC)N=O`, the call in [10] and in [8] was inactive.

As to `O=C(CBr)OCc1ccccc1`, the result in assay [8] was inactive.

`CSC(C)(C)C=NO`: the outcome in assay [10] and in assay [8] was inactive.

`CC(C)(C)OOC(C)(C)C`: in assay [10], the molecule was called inactive.

In the case of `ClC(Cl)(Cl)c1ccccc1`, the molecule was classed as inactive in [10] and in assay [8].

As to `Cc1ccc(O)cc1C`, in [10], the result was inactive.

As to `ClC1=C(Cl)C2(Cl)C3C(Cl)C(Cl)CC3C1(Cl)C2(Cl)Cl` (configuration not stated), the molecule was called inactive in assay [10]. Moreover, the half-maximal activity concentration (AC50) in [8] was 11.9 µM (active).

Consider `CC(Cc1ccc(OCC(=O)O)cc1)NCC(O)c1csc(C(F)(F)F)n1` (configuration not stated), for which the molecule was classed as inactive in assay [10] and in [8].

Turning to `O=P1(N(CCCl)CCCl)NCCCO1` (configuration not stated), the molecule was classed as inactive in [10] and in assay [8].

`CCOP(=S)(OCC)SCSCC`: the outcome in [10] and in [14] was inactive. In [8], the concentration at half-maximal activity (AC50) is 83.4 µM (active).

Regarding `[N-]=[N+]=[N-]`, the molecule was called inactive in assay [10], in assay [14] and in assay [8]. In assay [15], the AC50 is 26.5 µM (active).

As for `CC1(C)CN=C(NN=C(/C=C/c2ccc(C(F)(F)F)cc2)/C=C/c2ccc(C(F)(F)F)cc2)NC1`, the AC50 in assay [8] is 12.6 µM (active).

`CCCCOCCOP(=O)(OCCOCCCC)OCCOCCCC`: the molecule was classed as inactive in assay [9] and in assay [8].

Regarding `CCCCN(CCCC)SN(C)C(=O)Oc1cccc2c1OC(C)(C)C2`, the molecule was classed as inactive in assay [10]. In addition, the AC50 in assay [8] was 57.4 µM (active).

`CCCCCCCc1ccc(O)cc1`: the outcome in assay [10] was inactive. Further, the half-maximal activity concentration (AC50) in assay [14] was 43.6 µM (active); in assay [8], 29.2 µM (active).

For `O=c1ssc(Cl)c1Cl`, the AC50 in assay [14] is 18 µM (active); in [8] it was 0.671 µM (active).

For `CC(Cl)(Cl)C(=O)O`, in assay [10], the result was inactive.

Regarding `CCOS(=O)(=O)OCC`, the call in assay [10] was inactive.

Turning to `CCCCN(CC)C(=O)SCCC`, the call in [14] and in assay [8] was inactive.

Take `OCC1CO1` (configuration not stated): the molecule was called inactive in assay [10] and in assay [8].

On to `CCCN(CCC)c1c([N+](=O)[O-])cc(C(C)C)cc1[N+](=O)[O-]`, for which the call in assay [10] was inactive. Besides, in assay [8], the AC50 is 45.2 µM (active).

Regarding `CC(C)(C)N(NC(=O)c1ccc(Cl)cc1)C(=O)c1ccccc1`, in [8], the call was inactive.

Consider `CCCCOCC1CO1` (configuration not stated), for which the call in assay [8] was inactive.

In the case of `CCCCc1ccccc1`, the molecule was called inactive in [10].

In the case of `O=P(OCC(Br)CBr)(OCC(Br)CBr)OCC(Br)CBr` (configuration not stated), the AC50 in assay [8] is 23.3 µM (active).

Consider `CCN(CC)c1ccccc1`, for which the molecule was called inactive in assay [10].

On to `Cc1ccc([N+](=O)[O-])cc1C`, for which the result in assay [10] and in [8] was inactive.

With `O=C(O)CF`, the result in [8] was inactive.

Take `c1cc2c3c(cccc3c1)CC2`: the outcome in assay [10] and in [8] was inactive.

In the case of `ClC(Cl)c1ccccc1`, the molecule was called inactive in assay [10] and in assay [8].

Turning to `CN(C)C(=O)Cl`, the outcome in assay [10] was inactive.

`O=[N+]([O-])c1ccc(Cl)c(Cl)c1`: the call in assay [10] and in [8] was inactive.

For the molecule `c1nc[nH]n1`, in assay [10], the molecule was called inactive.

Regarding `CC(C)(C)c1ccc(O)cc1`, the AC50 in assay [10] was 42.8 µM (active). Moreover, the molecule was classed as inactive in [14].

By AC50 is commonly meant the concentration at which the activity in the assay is half-maximal.
